Inconclusive results are not listed. Unmarked numbers belong to inactive results. Calls of active or inactive are those of the source. Calls come from the whole dose curve; as a rule, active = well fitted inhibition curve with a large enough effect; inconclusive = small, poorly fitted or top-dose-only effect; inactive = flat fitted curve, though single readings scatter.
What follows are compounds tested on Zika virus NS2B-NS3 protease (assay: Primary screen GU AMC qHTS for Zika virus inhibitors (AID 1347154; note: nearly all actives have a fitted effect of over 70% in size;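 for activity change, negative = inhibition: 0% = no-inhibitor control and -100% = no-enzyme control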)). Conditions: Zika NS2B-NS3 unlinked protease, AMC fluorogenic substrate; series mostly up to 54.1 µM; activity change, negative = inhibition: at the top concentration.
Outline: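 Fluorogenic AMC-substrate cleavage by noncovalent NS2B-NS3 protease complex (25 nM, pH 8.0 Tris buffer with Tween 20) followed for 15 minutes at room temperature (~20% conversion). Percent inhibition from ex340/em450 signal change, fitted by 4-parameter Hill equation.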
Potency is the fitted concentration of half-maximal effect.

| SMILES | Potency | activity change, negative = inhibition [%] |
| --- | --- | --- |
| NC(=O)c1ccc2nc(-c3ccc(Oc4ccc(Cl)cc4)cc3)[nH]c2c1 | 24.1 µM (active) | – |
| Cc1ccc([C@@H]2O[C@H](CO)[C@@H](O)[C@H](O)[C@@H]2O)cc1Cc1ccc(-c2ccc(F)cc2)s1 | – | 7.91 |
| Oc1ccc(C2=Cc3ccc(O)cc3OC2)cc1 | – | -0.671 |
| CO[C@H]1C[C@@H]2CC[C@@H](C)[C@@](O)(O2)C(=O)C(=O)N2CCCC[C@@H]2C(=O)O[C@H]([C@@H](C)C[C@@H]2CC[C@H](O)[C@H](OC)C2)CC(=O)[C@H](C)C=C(C)[C@@H](O)[C@@H](OC)C(=O)[C@H](C)C[C@H](C)C=CC=CC=C1C | – | 1.95 |
| Cc1ccc(C(C)(O)c2nc3ccccc3s2)c(C)c1 (stereo not drawn) | – | -3.95 |
| NCCS | – | 2.02 |
| CC1=C(/C=C/C(C)=C/C=C/C(C)=C/C(=O)Nc2ccc(O)cc2)C(C)(C)CCC1 | inactive | – |
| CO[C@H]1C[C@@H]2CC[C@@H](C)[C@@](O)(O2)C(=O)C(=O)N2CCCC[C@@H]2C(=O)O[C@H]([C@H](C)C[C@@H]2CC[C@H](OC(=O)C(C)(CO)CO)[C@H](OC)C2)CC(=O)[C@H](C)C=C(C)[C@@H](O)[C@@H](OC)C(=O)[C@H](C)C[C@H](C)C=CC=CC=C1C | – | 6.27 |

Source: PubChem BioAssay (NCATS)
